One experiment concerns CRL-7250. Briefly: Cytotoxic Profiling of Annotated Libraries Using Quantitative High-Throughput Screening (AID 1296008). Also: nearly all actives have a fitted effect of over 60% in size. As to max response: % is scaled to controls: 0 for no effect and ±100 for the full control effect. Particulars: Five cell lines viability, CellTiter-Glo ATP luminescence, 48-72 h; max response: hits give low values. The procedure, abridged:
(§1)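 Cytotoxicity was measured as CellTiter-Glo ATP luminescence, read after 10 min at room temperature. Compound treatment of the cells lasted 48 or 72 hr at 37 degrees Celsius in a qHTS format.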
A general note: In ATP-based viability assays light output follows the ATP content of the culture.

The subject of a further experiment is HEK293. The experiment is described as above. Particulars: Five cell lines viability, CellTiter-Glo ATP luminescence, 48-72 h; max response: hits give low values. The procedure, abridged: as §1
Experiment [1] has as its system HaCat. The experiment is described as above. Particulars: Five cell lines viability, CellTiter-Glo ATP luminescence, 48-72 h; max response: hits give low values. The procedure, abridged:
as §1

The next experiment deals with KB-3-1. Described as above. Particulars: Five cell lines viability, CellTiter-Glo ATP luminescence, 48-72 h; max response: hits give low values. In outline: as §1
Experiment [2] deals with NIH3T3. The experiment is described as above. Particulars: Five cell lines viability, CellTiter-Glo ATP luminescence, 48-72 h; max response: hits give low values. In outline:
as §1

For another experiment, the system named is HEK293T. The experiment is described as follows: qHTS assay to identify novel small-molecules to repurpose for Merkel cell carcinoma treatment (AID 1296009). Also: nearly all actives have a fitted effect of over 60% in size. Particulars: MCC and control cell lines, CellTiter-Glo viability, 72 h; at 44.8 µM (top of the series) unless noted. In outline: (§2)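 After compound transfer in DMSO, plates were kept 72 hr at 37 degree celsius. Luminescent ATP signal from CellTiter-Glo served as viability measure, normalized against DMSO and no-cell controls.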
On the technique in general: Quantitative high-throughput screening tests each substance at several concentrations.

Another experiment has as its system MCC-13. Described as above. Particulars: MCC and control cell lines, CellTiter-Glo viability, 72 h; series mostly up to 46 µM. In outline: as §2
The next experiment has as its system MCC-26. The description is as above. Particulars: MCC and control cell lines, CellTiter-Glo viability, 72 h; series mostly up to 46 µM. The procedure, abridged: as §2
The next experiment deals with MKL-1. The description is as above. Particulars: MCC and control cell lines, CellTiter-Glo viability, 72 h; series mostly up to 46 µM. In outline: as §2
A further experiment concerns MKL-2. The experiment is described as above. The following applies: MCC and control cell lines, CellTiter-Glo viability, 72 h; series mostly up to 46 µM. The procedure, abridged:
as §2

In a further experiment the test system is UISO. The experiment is described as above. The following applies: MCC and control cell lines, CellTiter-Glo viability, 72 h; series mostly up to 46 µM. In outline:
as §2

The subject of another experiment is WaGa. The description is as above. The following applies: MCC and control cell lines, CellTiter-Glo viability, 72 h; series mostly up to 46 µM. In outline:
as §2

For a further experiment, the system named is C33A. The experiment is described as follows: Primary qHTS to identify gynecologic anti-cancer compounds using libraries of approved drugs and bioactive compounds (AID 1345084). Also: % is scaled to controls: 0 for no effect and ±100 for the full control effect; nearly all actives have a fitted effect of over 55% in size. Particulars: Gynecologic cancer cell panel viability, ATPlite luminescence, 48 h; series mostly up to 57.5 µM. In outline:
(§3)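 48 h compound exposure at 37 C, 5% CO2; five-point qHTS. ATPlite luminescence readout of cell ATP.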

A further experiment deals with CAOV3. The experiment is described as above. The following applies: Gynecologic cancer cell panel viability, ATPlite luminescence, 48 h; series mostly up to 57.5 µM. The procedure, abridged: as §3
In another experiment the test system is CASKI. Described as above. Particulars: Gynecologic cancer cell panel viability, ATPlite luminescence, 48 h; series mostly up to 57.5 µM. The procedure, abridged:
as §3

Another experiment deals with TAB113. Briefly: qHTS profiling for inhibitors of Plasmodium falciparum proliferation (AID 504749). Also: nearly all actives have a fitted effect of over 60% in size. Also: potency is read from the fitted curve at half-maximal effect. The following applies: P. falciparum in erythrocytes, SYBR Green DNA, 72 h; series mostly up to 28.7 µM. In outline: (§4)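 Three-day growth assay of blood-stage parasites in erythrocytes (0.3% parasitemia, 2.5% hematocrit) at 37 C, 5% CO2, quantified by SYBR Green DNA staining after overnight detergent lysis.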

For the next experiment, the system named is TAB165. Described as above. The following applies: P. falciparum in erythrocytes, SYBR Green DNA, 72 h; series mostly up to 28.7 µM. The procedure, abridged:
as §4

In a further experiment the test system is W2. Described as above. Particulars: P. falciparum in erythrocytes, SYBR Green DNA, 72 h; series mostly up to 28.7 µM. The procedure, abridged: as §4
The test system of experiment [3] is HACAT. The experiment is described as follows: qHTS assay to identify novel small-molecules to repurpose for Merkel cell carcinoma treatment (AID 1296009). Also: nearly all actives have a fitted effect of over 60% in size. The following applies: MCC and control cell lines, CellTiter-Glo viability, 72 h. The procedure, abridged: as §2
The subject of experiment [4] is NIH3T3. Described as above. Particulars: MCC and control cell lines, CellTiter-Glo viability, 72 h; at 44.8 µM (top of the series) unless noted. In outline:
as §2

Where [5] appears, read: at 44.8 µM (top of the series) unless noted.

Molecules are shown by their SMILES. “And” between values parts separate entries of the source, which are not always exact repeats. Equal values may be shown once. Records with an inconclusive call do not appear. A number with no mark means an inactive call. The source made the active and inactive calls. Calls follow the shape of the dose curve; as a rule, active = well fitted curve in the direction sought with a large enough effect; inconclusive = small, poorly fitted or top-dose-only effect, or another doubt; inactive = no such curve, though single readings can be large; an effect the other way counts as inactive or inconclusive.

Results on 6 compounds are retold here after PubChem BioAssay (NCATS).

As to `Cc1onc(-c2c(Cl)cccc2Cl)c1C(=O)N[C@@H]1C(=O)N2[C@@H]1SC(C)(C)[C@@H]2C(=O)O`, the max response was -3.36% and -1.59% in the experiment with CRL-7250; -5.63% in the experiment on HEK293; -4.29% in the experiment with HaCat [1]; -7.64% and 7.08% with KB-3-1; -14.9% and -2.17% in the experiment with NIH3T3 [2]. Moreover, the compound was classed as inactive in the experiment on HEK293 and in the experiment with HEK293T. Moreover, the Potency entry in the experiment with MCC-13, in the experiment on MCC-26, in the experiment on MKL-1, with MKL-2, in the experiment with UISO and in the experiment on WaGa was “inactive” each time. In addition, the Potency result with C33A, in the experiment on CAOV3 and with CASKI was “inactive” in each case.

For the compound `CCCN1CCCC[C@H]1C(=O)Nc1c(C)cccc1C`, the Potency result in the experiment with TAB113, in the experiment with TAB165, with MCC-13, in the experiment with MCC-26, in the experiment with MKL-1 and in the experiment with MKL-2 was “inactive” each time. For the same compound, the Potency entry in the experiment with UISO, in the experiment on WaGa, in the experiment with C33A, in the experiment on CAOV3 and in the experiment with CASKI was “inactive” in each case. The Potency with W2 is 4.78 µM (active). For the same compound, the max response is -6.22% in the experiment on CRL-7250, -0.54% with HEK293, -10% in the experiment on KB-3-1 and -2.9% with NIH3T3 [2]. Further, the outcome in the experiment with HaCat [1] and in the experiment with HACAT [3] (setting [5]) was inactive.

Consider `OC[C@H]1O[C@H](O[C@]2(CCl)O[C@H](CCl)[C@@H](O)[C@@H]2O)[C@H](O)[C@@H](O)[C@H]1Cl`, for which the compound was called inactive in the experiment on CRL-7250, in the experiment with HEK293, with KB-3-1, with NIH3T3 [2], in the experiment on HEK293T and in the experiment with NIH3T3 [4]. The max response in the experiment on HEK293 is -9.55%; with HaCat [1], -7.79% and -6.26%; in the experiment on NIH3T3 [2], -17.4%. The Potency result in the experiment on MCC-13, in the experiment with MCC-26, in the experiment on MKL-1, in the experiment with MKL-2, with UISO and with WaGa was “inactive” throughout. The Potency entry with C33A, in the experiment on CAOV3 and with CASKI was “inactive” throughout.

Regarding `O=c1[nH]c(=O)n([C@H]2CCCO2)cc1F`, the max response in the experiment with CRL-7250 is 4.85% and -6.48%; in the experiment on HEK293, 1.04%; in the experiment with KB-3-1, 8.54%; in the experiment with NIH3T3 [2], -5.35%. Besides, the compound was classed as inactive with HEK293, in the experiment on HaCat [1], in the experiment on HACAT [3] (setting [5]) and with HEK293T. Besides, the Potency result in the experiment on MCC-13, in the experiment with MCC-26, in the experiment with MKL-1, with MKL-2, with UISO and in the experiment with WaGa was “inactive” each time. The Potency entry with C33A, with CAOV3 and in the experiment on CASKI was “inactive” each time.

`CCCCS(=O)(=O)N[C@@H](Cc1ccc(OCCCCC2CCNCC2)cc1)C(=O)O`: the max response was -2.86% and 2.79% with CRL-7250; -5.53% and -1.56% in the experiment on HEK293; -0.76% in the experiment on HaCat [1]; -7.62% with KB-3-1; -1.76% with NIH3T3 [2]. Moreover, the compound was called inactive in the experiment on HaCat [1], with KB-3-1, in the experiment on NIH3T3 [2], in the experiment on HACAT [3] (setting [5]) and in the experiment on NIH3T3 [4]. In addition, the Potency result with MCC-13, in the experiment with MKL-1, in the experiment on MKL-2, in the experiment with UISO, in the experiment with WaGa and in the experiment on C33A was “inactive” in each case. The Potency entry with CAOV3 and in the experiment on CASKI was “inactive” throughout.

On to `Cc1nc2n(c(=O)c1CCN1CCC(c3noc4cc(F)ccc34)CC1)CCC[C@H]2O`, for which the max response in the experiment with CRL-7250 was -3.73%; with HEK293 it was -1.89%; with KB-3-1, -12.7% and -2.14%; in the experiment on NIH3T3 [2], 1.23%. The outcome in the experiment on CRL-7250, in the experiment on HEK293, with HaCat [1], with NIH3T3 [2], with HACAT [3] (at 17.4 µM (top of the series)) and in the experiment on HACAT [3] (at 44.8 µM (top of the series)) was inactive. Moreover, the compound was called inactive with HEK293T. The Potency entry in the experiment on MCC-13, with MCC-26, in the experiment with MKL-1, with MKL-2, in the experiment on UISO and with WaGa was “inactive” in each case. In addition, the Potency result in the experiment with C33A and in the experiment on CASKI was “inactive” throughout. In addition, the outcome in the experiment on NIH3T3 [4] was “inactive [at 17.4 µM]”.
